Inconclusive results are not listed. Where a call stands in place of a potency, no number is given. Activity calls are given as the source filed them. Unless noted, calls come from the whole dose curve; as a rule, active = well fitted curve in the direction sought with a large enough effect in the repeat runs; inconclusive = weak or mixed curves; inactive = no such curve, though single readings can be large; an effect the other way counts as inactive or inconclusive.
Assays:
[1] = qHTS assay to identify small molecule antagonists of the vitamin D receptor (VDR) signaling pathway - cell viability counter screen (AID 743225); note: nearly all actives have a fitted effect of over 50% in size; note: potency is the fitted concentration of half-maximal effect
Summary of the method: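 Cells (VDR-UAS-bla HEK 293T) are plated, rested 4 h at 37C, dosed with compound and 3 nM final 1-alpha,25-dihydroxy vitamin D3, and incubated 16 h. Viability is taken from CellTiter-Glo luminescence in the reporter wells.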

[2] = qHTS assay to identify small molecule agonists of the NFkB signaling pathway - cell viability counter screen (AID 1159515; calls by dose curve; note: nearly all actives have a fitted effect of over 55% in size; note: potency is the fitted concentration of half-maximal effect)
Summary of the method: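 Counter screen run alongside the NFkB-bla agonist assay: ME-180 reporter cells exposed to compounds for 5 hr, then lysed with CellTiter-Glo in the same wells. Luminescence, read after 30 min, reflects viable cells.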

[3] = qHTS assay to identify small molecule agonists of the endoplasmic reticulum stress response signaling pathway - cell viability counter screen (AID 1159517; calls by dose curve; note: nearly all actives have a fitted effect of over 50% in size; note: potency is the fitted concentration of half-maximal effect)
Summary of the method: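 In parallel with the ESRE reporter read, cytotoxicity was scored by CellTiter-Glo luminescence (30 min, room temperature) on HeLa ESRE-bla cells dosed for 5 hr.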

[4] = target: Nuclear receptor ROR-gamma (Homo sapiens) (UniProt P51449); experiment: qHTS assay to identify small molecule antagonists of the retinoid-related orphan receptor gamma (ROR-gamma) signaling pathway (AID 1159521; note: nearly all actives have a fitted effect of over 50% in size; note: potency is the fitted concentration of half-maximal effect)
Summary of the method: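 RORγ antagonism is scored from reduced reporter luminescence in Tet-on CHO cells. Induction used 1 uM final doxycycline hyclate for 16 h at 37 C, following a 2 h compound exposure.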

[5] = qHTS assay to identify small molecule agonists of the AP-1 signaling pathway - cell viability counter screen (AID 1159525; calls by dose curve; note: nearly all actives have a fitted effect of over 55% in size; note: potency is the fitted concentration of half-maximal effect)
Summary of the method: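 Same-well cytotoxicity counter screen of the Tox21 10K library in ME-180 cells. The readout is ATP-dependent luminescence after 5 h compound treatment. Data are normalised to DMSO and tetra n-octyl ammonium bromide controls.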

[6] = qHTS assay to identify small molecule agonists of the RXR signaling pathway - cell viability counter screen (AID 1159529); note: nearly all actives have a fitted effect of over 50% in size; note: potency is the fitted concentration of half-maximal effect
Summary of the method: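 Cell viability is measured by CellTiter-Glo luminescence, 30 min at room temperature, in wells already read for beta-lactamase. Engineered HEK 293T cells (RXR-alpha-UAS-bla) are dosed 16 hr at 37 C. Tetraoctyl ammonium bromide serves as positive control.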

[7] = qHTS assay to identify small molecule antagonists of the retinoid acid receptor (RAR) signaling pathway - cell viability counter screen (AID 1159551); note: nearly all actives have a fitted effect of over 35% in size
Summary of the method: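 Measured by luminescent ATP detection, viability reflects C3RL4 cells treated 6 h at 37 C with test chemicals in the presence of 1 uM (final) retinol.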

[8] = qHTS assay to identify small molecule agonists of the vitamin D receptor (VDR) signaling pathway - cell viability counter screen (AID 743224); note: nearly all actives have a fitted effect of over 50% in size; note: potency is the fitted concentration of half-maximal effect
Summary of the method: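 Counter screen for cytotoxicity: VDR-bla cells at 2,000 cells/well, 16 h compound exposure, then CellTiter-Glo luminescence after the beta-lactamase measurement.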

[9] = qHTS assay to identify small molecule agonists of the AP-1 signaling pathway (AID 1159526; calls by dose curve)
[10] = target: Retinoic acid receptor RXR-alpha (Homo sapiens) (UniProt P19793); experiment: qHTS assay to identify small molecule agonists of the RXR signaling pathway (AID 1159527; calls by dose curve; note: nearly all actives have a fitted effect of over 35% in size)
Chain of Retinoic acid receptor RXR-alpha (Homo sapiens) (P19793 whole entry, looked up): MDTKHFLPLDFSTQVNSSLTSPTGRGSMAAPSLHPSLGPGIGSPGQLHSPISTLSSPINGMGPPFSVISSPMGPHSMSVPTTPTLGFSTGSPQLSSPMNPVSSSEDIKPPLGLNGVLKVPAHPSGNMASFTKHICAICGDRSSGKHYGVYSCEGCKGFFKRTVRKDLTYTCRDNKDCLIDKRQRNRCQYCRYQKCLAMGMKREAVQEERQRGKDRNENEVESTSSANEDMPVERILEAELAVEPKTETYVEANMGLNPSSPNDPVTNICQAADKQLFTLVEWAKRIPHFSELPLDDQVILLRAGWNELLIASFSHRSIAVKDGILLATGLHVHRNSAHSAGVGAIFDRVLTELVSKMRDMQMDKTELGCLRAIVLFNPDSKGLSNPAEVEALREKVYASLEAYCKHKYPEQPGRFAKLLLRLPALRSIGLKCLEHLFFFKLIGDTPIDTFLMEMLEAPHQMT
Summary of the method: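 qHTS of the Tox21 10K library in GeneBLAzer RXR-alpha HEK 293T cells carrying a beta-lactamase reporter […]; 16 hr treatment, 9-cis retinoic acid as agonist control, FRET read-out.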

[11] = qHTS assay to identify small molecule antagonists of the retinoic acid receptor (RAR) signaling pathway (AID 1159552; note: nearly all actives have a fitted effect of over 50% in size)
Summary of the method: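 Quantitative HTS in C3RL4 RARE-luciferase reporter cells. Compounds were added with 1 uM (final) retinol; luminescence was read after 6 hr.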

[12] = qHTS assay to identify small molecule agonists of the retinoic acid receptor (RAR) signaling pathway (AID 1159553)
Summary of the method: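 6 hr compound exposure (DMSO vehicle) of overnight-plated C3RL4 RARE-luc cells at 37 C; luminescence quantified after 30 min RT with luciferase reagent.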

SMILES	Potency [1]	Potency [2]	Potency [3]	Potency [4]	Potency [5]	Potency [6]	Potency [7]	Potency [8]	Potency [9]	Potency [10]	Potency [11]	Potency [12]
CCCCCCCC/C=C\CCCCCCCCOCCO	9 µM (active)	31.9 µM (active)	31.9 µM (active)	20 µM (active)	25.4 µM (active)	22.6 µM (active)	inactive					
CN(C)[C@@H]1C(=O)C(C(N)=O)=C(O)[C@@]2(O)C(=O)C3=C(O)c4c(O)cccc4C[C@H]3C[C@@H]12	inactive	inactive	inactive	13.3 µM (active)	inactive	inactive	inactive	inactive	inactive	inactive		
CCCCN(CCCC)c1ccc(C(=O)c2ccccc2C(=O)O)c(O)c1		inactive	35 µM (active)	inactive	inactive		inactive		inactive			
C=C(C)C(=O)OCC(O)COc1ccc(C(C)(C)c2ccc(OCC(O)COC(=O)C(=C)C)cc2)cc1 (configuration not stated)	19.5 µM (active)	inactive	inactive	24.3 µM (active)	inactive		inactive	12.3 µM (active)			inactive	
CO[Si](CCCNc1ccccc1)(OC)OC	inactive	inactive	inactive	inactive	inactive	inactive	inactive	inactive		inactive	inactive	inactive

— PubChem BioAssay (Tox21)
